Screening results as filed in PubChem BioAssay.
D3 ag = qHTS of D3 Dopamine Receptor Agonist: qHTS. 410,000 tested, 0.58% active. AID 652048, 2013. D(3) dopamine receptor (Homo sapiens), P35462. D3R DiscoveRx beta-arrestin cells, luminescence, 90 min. max activation, %; in the data active means max activation above about 30%; further: 0% is about no effect
Target sequence (P35462 whole entry, looked up): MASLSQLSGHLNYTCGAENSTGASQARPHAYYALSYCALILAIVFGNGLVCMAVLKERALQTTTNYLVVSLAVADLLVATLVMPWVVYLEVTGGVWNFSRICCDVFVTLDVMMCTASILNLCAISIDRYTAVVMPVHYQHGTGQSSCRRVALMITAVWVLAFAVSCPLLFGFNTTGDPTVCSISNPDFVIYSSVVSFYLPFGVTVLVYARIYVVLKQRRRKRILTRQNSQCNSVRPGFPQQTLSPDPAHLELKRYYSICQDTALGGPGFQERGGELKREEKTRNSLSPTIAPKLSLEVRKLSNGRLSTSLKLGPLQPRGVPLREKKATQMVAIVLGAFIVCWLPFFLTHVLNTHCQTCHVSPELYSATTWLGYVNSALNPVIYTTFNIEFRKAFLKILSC
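Cells at 1500/well, incubated overnight, then treated with pinned compounds (dopamine as control) for 90 min at 37 degrees C. DiscoveRx reagent added for 30 - 60 minutes at room temperature; luminescence read.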
D1 antagonist = Antagonist of Human D 1 Dopamine Receptor: qHTS; D(1A) dopamine receptor (Homo sapiens), P21728; HEK293 TREx D1 cells, calcium flux, dopamine EC80; active compounds read low; activity change, negative = inhibition, % at 10 µM; 360,000 tested, 3.2% active; AID 504652, 2011; in the data active means activity change below about -30%; further: on the % scale 0 is the no-effect control and ±100 the full control effect
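Compound effects on dopamine-evoked calcium signalling were measured in tetracycline-induced HEK293 Trex D1 cells. Dopamine at EC80 followed a 180 s compound pre-read, and fluorescence was tracked kinetically for 180 s more.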
D1 potentiator = Potentiators of Human D1 Dopamine Receptor: qHTS. potentiation, % at 10 µM. AID 504651, 2011. 360,000 tested, 0.036% active. HEK293 TREx D1 cells, calcium flux, dopamine EC20 potentiation; in the data active means potentiation above about 30%; further: 0% is about no effect
D1 ag = Allosteric Agonists of the Human D1 Dopamine Receptor: qHTS; activation, % at 2 µM; AID 504660, 2011; 360,000 tested, 1% active; HEK293 T-REx D1 cells, calcium flux, agonist mode; D(1A) dopamine receptor (Homo sapiens), P21728; in the data active means activation above about 30%; further: 0% is about no effect
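Agonism was scored from calcium flux recorded over 180 s (1 read/s) after pintool compound addition, following a 10-cycle baseline. Cells were inducible force-coupled HEK293 TREx D1, plated overnight at 30 C and loaded with no-wash calcium dye.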
DRD3 antagonist = qHTS of D3 Dopamine Receptor Antagonist: qHTS. max response, negative = inhibition, %. D(3) dopamine receptor (Homo sapiens), P35462. AID 652054, 2013. 360,000 tested, 2.5% active. D3R cells, DiscoveRx beta-arrestin luminescence, antagonist mode; active compounds read low; in the data active means max response below about -50%; inconclusive means no clear call, values can overlap the other calls; further: on the % scale 0 is the no-effect control and ±100 the full control effect
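Cells plated overnight at 1500 cells/well, then exposed to library compounds with dopamine controls for 90 minutes at 37 degrees C. DiscoveRx reagent added for 30–60 minutes at room temperature; luminescence read, quantitative HTS format.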
* marks the source's active call; other numbers are inactive results; ! = not confirmed by another sample. Sampled rows, rich in hits. Any-hit rate of the full collection: about 6%.

Screening CCCCCCCCCCOC(=O)Cn1c(COc2ccccc2C)[n+](C)c2ccccc21 returned D3 ag -15.4, D1 antagonist 4.5, D1 potentiator -4.5, D1 ag 76.2* and DRD3 antagonist inconclusive.
`Cc1cccc(-c2nc3c4ccccc4nc(N4CCN(c5cc(C)ccc5C)CC4)n3n2)c1` gave D3 ag -4.6, D1 antagonist -6.9, D1 potentiator -8.0 and D1 ag 2.2.
C[C@H](O)CN(C)C was read as D3 ag 8.3.
For Cc1ccc(CNC(=O)CCC(=O)N2CC(C)Oc3ccc(Cl)cc32)cc1 (configuration not stated) the results were D3 ag -11.9, D1 antagonist 5.1, D1 potentiator -5.5, D1 ag 1.2 and DRD3 antagonist 0.0.
Screening O=C(CSc1nc(C2CC2)nc2sc3c(c12)CCCC3)NCc1ccco1 returned D3 ag -3.9, D1 antagonist -1.5, D1 potentiator -3.8, D1 ag 1.2 and DRD3 antagonist -112.5*.
Screening COc1ccc(S(=O)(=O)N2CCN(C3CCCCCCC3)CC2)cc1 returned D3 ag -0.2, D1 antagonist -68.2*!, D1 potentiator -7.2, D1 ag -0.7 and DRD3 antagonist -7.4.
COc1ccc(OCC(=O)Nc2nc(-c3ccc(Br)cc3)ns2)cc1 was read as D3 ag 10.3, D1 antagonist -29.1, D1 potentiator -1.2 and D1 ag 0.6.
For C(=N\c1nc2ccccc2[nH]1)/c1cccs1 the results were D3 ag -1.6, D1 antagonist -5.6, D1 potentiator 3.1, D1 ag 2.8 and DRD3 antagonist -56.6*.
Clc1ncc(CN2CCN(c3ccccc3)CC2)s1 was read as D3 ag 39.2*, D1 potentiator -3.5, D1 ag -1.3 and DRD3 antagonist -12.2.
Screening CCOCCN1CCN(C2c3ccccc3CSc3ccccc32)CC1 (configuration not stated) returned D3 ag -34.3 and DRD3 antagonist -76.2*.
CC(=O)NC(c1cc(F)c2cccnc2c1O)C(C)C (configuration not stated) was read as D1 antagonist -4.4, D1 potentiator 8.7 and D1 ag 2.3.
Screening CN(Cc1ccccc1)C(=O)c1nc2ccccn2c1CNCCCOc1cccnc1 returned D3 ag -16.5, D1 antagonist 5.8, D1 potentiator -5.4, D1 ag 2.0 and DRD3 antagonist -55.9*.
For Cc1ccc(S(=O)(=O)N2CCCC2C(=O)OCc2nc3ccccc3s2)cc1 (configuration not stated) the results were D3 ag -7.7, D1 antagonist 0.8, D1 potentiator -2.5, D1 ag 44.8* and DRD3 antagonist -21.7.
For O=C(CSc1ncn[nH]1)Nc1cccc(S(=O)(=O)N2CCCCCC2)c1 the results were D3 ag 0.1, D1 antagonist -35.7*, D1 potentiator -6.3, D1 ag 9.1 and DRD3 antagonist 0.0.
CCc1ccc2nc(N3CCN(C)CC3)c(C#N)cc2c1 was read as D3 ag 0.8, D1 antagonist -22.5, D1 potentiator -9.0, D1 ag 0.9 and DRD3 antagonist -67.9*.
O=C(c1ccc2c(c1)N(Cc1cccc(Cl)c1)C(=O)c1ccccc1S2=O)N1CCN(c2cccc(C(F)(F)F)c2)CC1 (configuration not stated) was read as D3 ag -11.1, D1 antagonist -10.2, D1 potentiator -4.8 and D1 ag 0.4.
CCOCCCNC(=O)CCc1nnc2ccc(N3CCCCC3)nn12 was read as D3 ag -7.4, D1 antagonist -31.4*, D1 potentiator 4.5, D1 ag 0.9 and DRD3 antagonist 17.3.
For Cc1cnc(C(=O)Nc2ccc(F)cc2)cn1 the results were D3 ag -1.0, D1 antagonist -0.6, D1 potentiator -2.7, D1 ag 2.5 and DRD3 antagonist 10.0.
For CC(C)(C)NC(=O)c1ccc(Sc2ccccc2)c([N+](=O)[O-])c1 the results were D3 ag -4.0, D1 antagonist -28.7, D1 potentiator -0.4, D1 ag 2.6 and DRD3 antagonist -50.2*.
For Cc1nc(SCC(=O)NCc2ccco2)c2c3c(sc2n1)CCCC3 the results were D3 ag 1.9, D1 antagonist -6.6, D1 potentiator 3.3, D1 ag 7.4 and DRD3 antagonist 12.6.
`Cc1cc2c(s1)c1cnn(Cc3cc(F)c(F)c(F)c3)c(=O)c1n2C` gave D1 antagonist -8.7, D1 potentiator 4.2 and D1 ag 0.7.
COc1ccc(NS(=O)(=O)c2cc3c(cc2C)NC(=O)CO3)c(OC)c1 was read as D3 ag -2.6, D1 antagonist -57.8*!, D1 potentiator -9.7, D1 ag 5.3 and DRD3 antagonist 8.2.
For Cc1ccc(/C=N/NC(=O)Cn2cnc3ccccc32)cc1 the results were D3 ag 4.2, D1 antagonist -43.4*, D1 potentiator -7.8, D1 ag 4.1 and DRD3 antagonist -0.7.
Screening CC1CCN(S(=O)(=O)c2ccc3c(c2)c(=O)c(C(=O)NCc2ccc(Cl)cc2)cn3C)CC1 returned D3 ag -21.8, D1 antagonist -5.0, D1 potentiator 9.2 and D1 ag -1.3.
CCOCCCNC(=O)C(c1ccc(C)cc1)N(Cc1ccc2c(c1)OCO2)C(=O)c1ccccc1O (configuration not stated) was read as D3 ag 0.3, D1 antagonist -6.9, D1 potentiator -1.0 and D1 ag -0.8.
CC(C)n1nc(-c2cc3cc(O)ccc3[nH]2)c2c(N)ncnc21 was read as D3 ag -12.0.
`Cc1nn(-c2nc3ccccc3s2)c(C)c1Oc1ccccc1O` gave D3 ag -16.5, D1 antagonist -60.5*, D1 potentiator -8.7, D1 ag 25.2 and DRD3 antagonist -28.4.
Screening Cc1ccc(C)c(Sc2ccc(NC(=O)CCN3C(=O)NC4(CCCC4)C3=O)cc2)c1 returned D3 ag 0.1, D1 antagonist -33.0*, D1 potentiator 4.5, D1 ag 6.9 and DRD3 antagonist -0.8.
For O=CN1CCN(C(C(=O)NC2CCCCC2)c2ccc(Cl)cc2)CC1 (configuration not stated) the results were D3 ag 7.6 and DRD3 antagonist 0.0.
